# Test results taken from PubChem BioAssay.
# Several values for one entry are separate records, joined by “and”; a condition that tells them apart may be missing. Equal entries are not always repeated. Activity calls are given as the source filed them.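 Rule for the calls, unless noted: active = mean z-score across replicates of 1.96 or higher in either the MELAS or the Rieske mutant cell line; inactive = the rest.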
# Assay: MELAS cybrid and Rieske KO viability enhancers – cell-based, MELAS cybrids, Rieske KO mouse fibroblasts, CellTiter-Glo, primary screen (AID 1508586);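 note: test concentration not given here; z relative to plate mean and SD of compound and empty wells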
# Conditions: MELAS cybrid survival, low glucose, CellTiter-Glo 48 h; stronger effect = higher value
row,SMILES,z-score
1,Nc1nc(N)c(N=O)c(OCC2CCCCC2)n1,-0.213 (inactive)
2,CC(C)(C)c1nc(-c2cccc(NS(=O)(=O)c3c(F)cccc3F)c2F)c(-c2ccnc(N)n2)s1,-0.255 (inactive)
3,CCOc1cc(N2CCC(O)CC2)ccc1Nc1ncc2c(n1)N(C)c1ccccc1C(=O)N2C,-0.56 (inactive)
4,Cc1ccc(-n2[nH]c(C)c(N=Nc3cccc(-c4cccc(C(=O)O)c4)c3O)c2=O)cc1C,-0.18 (inactive)
5,CCc1nc(-c2cccc(C)c2)c(-c2ccnc(NC(=O)c3ccccc3)c2)s1,0.655 (inactive)
6,Nc1ncnc2c1c(-c1cccc(OCc3ccccc3)c1)cn2C1CC(CN2CCC2)C1 (stereo not given),-0.54 (inactive)
7,NC[C@@H]1O[C@H](O[C@H]2[C@@H](O)[C@H](O[C@@H]3[C@@H](O)[C@H](N)C[C@H](N)[C@H]3O[C@H]3O[C@H](CN)[C@@H](O)[C@H](O)[C@H]3N)O[C@@H]2CO)[C@H](N)[C@@H](O)[C@@H]1O,-0.364 (inactive) and -0.26 (inactive)
8,COc1ccc(-c2c(-c3ccc(O)cc3O)n[nH]c2C)cc1,0.614 (inactive)

# Same assay, conditions: Rieske KO mouse fibroblast survival, low glucose, CellTiter-Glo 72 h
row,SMILES,z-score
1,Nc1nc(N)c(N=O)c(OCC2CCCCC2)n1,-2.45
2,CC(C)(C)c1nc(-c2cccc(NS(=O)(=O)c3c(F)cccc3F)c2F)c(-c2ccnc(N)n2)s1,0.678
3,CCOc1cc(N2CCC(O)CC2)ccc1Nc1ncc2c(n1)N(C)c1ccccc1C(=O)N2C,-1.56
4,Cc1ccc(-n2[nH]c(C)c(N=Nc3cccc(-c4cccc(C(=O)O)c4)c3O)c2=O)cc1C,-0.0982
5,CCc1nc(-c2cccc(C)c2)c(-c2ccnc(NC(=O)c3ccccc3)c2)s1,0.137
6,Nc1ncnc2c1c(-c1cccc(OCc3ccccc3)c1)cn2C1CC(CN2CCC2)C1 (stereo not given),-0.0242
7,NC[C@@H]1O[C@H](O[C@H]2[C@@H](O)[C@H](O[C@@H]3[C@@H](O)[C@H](N)C[C@H](N)[C@H]3O[C@H]3O[C@H](CN)[C@@H](O)[C@H](O)[C@H]3N)O[C@@H]2CO)[C@H](N)[C@@H](O)[C@@H]1O,-0.155 and -1.25
8,COc1ccc(-c2c(-c3ccc(O)cc3O)n[nH]c2C)cc1,-0.216

# Assay: galactose survival enhancers in mitochondrial complex I cybrids – cell-based, galactose medium, ATP luminescence, primary screen (AID 1645843;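 active = z-score of at least 1.8 in each of two replicates, scored against plate mean and spread of sample wells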;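 note: positive z means more ATP and so rescue of galactose-driven cybrid death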)
# Conditions: complex I mutant cybrid cells, 72 h, stronger effect = higher value
row,SMILES,z-score
1,Nc1nc(N)c(N=O)c(OCC2CCCCC2)n1,1.21 (inactive)
2,NC[C@@H]1O[C@H](O[C@H]2[C@@H](O)[C@H](O[C@@H]3[C@@H](O)[C@H](N)C[C@H](N)[C@H]3O[C@H]3O[C@H](CN)[C@@H](O)[C@H](O)[C@H]3N)O[C@@H]2CO)[C@H](N)[C@@H](O)[C@@H]1O,0.135 (inactive)
3,COc1ccc(-c2c(-c3ccc(O)cc3O)n[nH]c2C)cc1,-1.81 (inactive)
4,O=C(Nc1nc2ccccc2n1CCN1CCOCC1)c1cccc([N+](=O)[O-])c1,1.46 (inactive)
